Experiment [1] in a line: Primary qHTS for Huh7 cytotoxicity: counterscreen for inhibitors of MERS-S pseudotyped particle cell entry (AID 1479147). To be noted: outcome: dose series up to 57.1 µM unless noted. On the technique in general: Quantitative high-throughput screening tests each substance at several concentrations.
The nature of experiment [2]: Primary qHTS for inhibitors of MERS-S pseudo-typed particle cell entry (AID 1479149). Further: nearly all actives have a fitted effect of over 60% in size. On activity change, negative = inhibition: on the % scale 0 is the no-effect control and ±100 the full control effect. To be noted: outcome: dose series up to 57.1 µM unless noted.
Experiment [3] is described as follows: Primary qHTS for Vero E6 cytotoxicity: counterscreen for inhibitors of SARS-S pseudo-typed particle cell entry (AID 1479150). Particulars: outcome: dose series up to 57.1 µM unless noted.
A short description of experiment [4]: Cytotoxicity counterscreen for inhibitors of SARS-CoV-2 cell entry (AID 1645845). Further: nearly all actives have a fitted effect of over 50% in size. Particulars: outcome: dose series up to 57.1 µM unless noted. In a few lines: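 48 h compound treatment (after 1 h preincubation), HEK293-ACE2 cells, 37 C/5% CO2; ATP luminescence endpoint; normalized to cell wells and media blanks.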
(The purpose of a counterscreen is to sort out artefacts and off-target activity.)

Experiment [5] is described as follows: Primary qHTS to identify inhibitors of SARS-CoV-2 cell entry (AID 1645846). Further: nearly all actives have a fitted effect of over 45% in size. To be noted: SARS-CoV-2 pseudovirus cell entry assay, luminescence; activity change, negative = inhibition: at 57.1 µM (top of the series) unless noted. In a few lines:
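HEK293-ACE2 (Expi293F, stable hACE2), 1500 cells/well, o/n 37C; cpd 23 nL pin, 1 h; MLV-PP w/ SARS-CoV-2-S (Wuhan-Hu-1, Δ19 C-term); 48 h 37C; Bright-Glo luminescence; normalized vs S-PP and bald PP.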

Experiment [6] has as its target Glutathione peroxidase 1 (Homo sapiens) (UniProt P07203). Put plainly: Primary qHTS Assay for Inhibitors of Recombinant Selenoprotein Glutathione Peroxidase 1 (GPX1) (AID 1845191; active means well fitted inhibition curve with a large enough effect; further: on the % scale 0 is the no-effect control and ±100 the full control effect; nearly all actives have a fitted effect of over 65% in size). The method, boiled down:
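10 nM GPX1 + cpd, 30 min RT; start w/ 1 mM GSH, 0.5 mM cumene hydroperoxide, 0.5 mM NADPH, 100 nM GR, 0.01% BSA; buffer 50 mM Tris-HCl pH 7.5, 2 mM EDTA, 150 mM NaCl; Fl 340/450, 0 & 15 min.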

In experiment [7] the target is Phospholipid hydroperoxide glutathione peroxidase GPX4 (Homo sapiens) (UniProt P36969). Put plainly: Primary qHTS Assay for Inhibitors of Recombinant Selenoprotein Glutathione Peroxidase 4 (GPX4) (AID 1845192; active means well fitted inhibition curve with a large enough effect; further: nearly all actives have a fitted effect of over 65% in size). The method, boiled down: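 NADPH consumption, followed by fluorescence at 340/450 nm between 0 and 15 min, reports GPX4 activity via coupled glutathione reductase (100 nM). Enzyme 200 nM was pre-exposed to compound 30 min; 0.5 mM cumene hydroperoxide and 1 mM GSH served as substrates.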

Results filed as inconclusive are left out. Active and inactive are the calls of the source. Unless noted, the call rests on the fitted dose curve.

Glutathione peroxidase 1 (Homo sapiens), sequence (P07203 whole entry, looked up): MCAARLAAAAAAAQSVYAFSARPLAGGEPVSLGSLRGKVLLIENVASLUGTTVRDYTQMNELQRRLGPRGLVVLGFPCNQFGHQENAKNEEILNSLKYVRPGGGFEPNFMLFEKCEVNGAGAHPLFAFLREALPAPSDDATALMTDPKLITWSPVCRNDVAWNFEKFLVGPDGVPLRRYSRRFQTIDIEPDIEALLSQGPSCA
Phospholipid hydroperoxide glutathione peroxidase GPX4 (Homo sapiens), sequence (P36969 whole entry, looked up): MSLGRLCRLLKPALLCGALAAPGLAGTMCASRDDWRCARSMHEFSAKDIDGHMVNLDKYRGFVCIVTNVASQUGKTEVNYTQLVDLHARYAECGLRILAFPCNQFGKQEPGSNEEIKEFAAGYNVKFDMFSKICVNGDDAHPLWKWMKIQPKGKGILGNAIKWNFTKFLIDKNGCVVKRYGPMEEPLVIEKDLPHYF

Regarding `CC(C)OC(=O)[C@H](C)N[P@@](=O)(OC[C@H]1O[C@@H](n2ccc(=O)[nH]c2=O)[C@](C)(F)[C@@H]1O)Oc1ccccc1`, the Potency entry in experiment [1], in experiment [2], in experiment [3] and in experiment [4] was “inactive” each time. The activity change, negative = inhibition in experiment [5] was -25.3%.

For `CC[C@H](C)C1NC(=O)[C@H](Cc2ccc(O)cc2)NC(=O)[C@@H](N)CSSC[C@@H](C(=O)N2CCC[C@H]2C(=O)N[C@@H](CC(C)C)C(=O)NCC(N)=O)NC(=O)[C@H](CC(N)=O)NC(=O)[C@H](CCC(N)=O)NC1=O` (some centres not stated), the Potency entry in experiment [1], in experiment [2], in experiment [3] and in experiment [4] was “inactive” throughout. Further, the activity change, negative = inhibition in experiment [5] is -27.2%.

With `CCCCCCCCCCCCNCCNCCNCC(=O)O`, the Potency result in experiment [1], in experiment [2], in experiment [3], in experiment [4], in experiment [6] and in experiment [7] was “inactive” throughout. Moreover, the activity change, negative = inhibition in experiment [5] was -24.3% [at 27.1 µM].

Source of the values: PubChem BioAssay (NCATS).
